# Values joined by “and” are separate entries in the source; they are usually repeats but may differ in a detail not shown here. Equal values may be shown once. Inconclusive results are not listed. Where a call stands in place of a potency, no number is given. Active and inactive are the calls of the source. Unless noted, calls come from the whole dose curve; as a rule, active = well fitted curve in the direction sought with a large enough effect in the repeat runs; inconclusive = weak or mixed curves; inactive = no such curve, though single readings can be large; an effect the other way counts as inactive or inconclusive. Positions of bridges follow the written chain, without caps; N, C: chain ends. Non-standard residues stand in square brackets, D forms with d. Residues, ends and D or L forms follow the SMILES beside them. Orn = NCCC[C@H](N)C(=O)O; Mpa = O=C(O)CCS
# Tests used:
# [1] = qHTS assay to identify small molecule antagonists of the glucocorticoid receptor (GR) signaling pathway - cell viability counter screen (AID 720693); note: nearly all actives have a fitted effect of over 55% in size; note: potency is the fitted concentration of half-maximal effect
# [2] = qHTS assay for identifying genotoxic compounds that show differential cytotoxicity against isogenic chicken DT40 cell lines with known DNA damage response pathways - wild type cell line (AID 743012); note: nearly all actives have a fitted effect of over 60% in size; note: potency is the fitted concentration of half-maximal effect
# Outline: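 Wild type DT40, 300 cells/well, ~0.5 h settle at 37 C/5% CO2; compounds in DMSO added by pintool; 40 h at 37 C/5% CO2; CellTiter-Glo, 30 min RT; luminescence.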
# [3] = qHTS assay for identifying genotoxic compounds that show differential cytotoxicity against isogenic chicken DT40 cell lines with known DNA damage response pathways - Rev3 mutant cell line (AID 743014); note: nearly all actives have a fitted effect of over 55% in size; note: potency is the fitted concentration of half-maximal effect
# [4] = qHTS assay for identifying genotoxic compounds that show differential cytotoxicity against isogenic chicken DT40 cell lines with known DNA damage response pathways - Rad54/Ku70 mutant cell line (AID 743015); note: nearly all actives have a fitted effect of over 60% in size; note: potency is the fitted concentration of half-maximal effect
# [5] = qHTS assay to identify small molecule antagonists of the androgen receptor (AR) signaling pathway - cell viability counter screen (AID 743033; note: nearly all actives have a fitted effect of over 45% in size)
# [6] = target: Androgen receptor (Homo sapiens) (UniProt P10275); experiment: qHTS assay to identify small molecule antagonists of the androgen receptor (AR) signaling pathway (AID 743035; active = well fitted inhibition curve with a large enough effect in the signal ratio in the repeat runs, not every such curve was filed as active; the % refers to the signal ratio; note: potency is the fitted concentration of half-maximal effect)
# Outline: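 Fluorescence from a beta-lactamase FRET substrate (LiveBLAzer B/G, 2 h, room temperature) measured inhibition of R1881-stimulated signaling in GeneBLAzer AR-UAS-bla HEK293 cells exposed to compound for 16 h at 37C.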
# [7] = target: Androgen receptor (Homo sapiens) (UniProt P10275); experiment: qHTS assay to identify small molecule agonists of the androgen receptor (AR) signaling pathway (AID 743036; active = well fitted activation curve with a large enough effect in the signal ratio in the repeat runs, with a control signal flat, not every such curve was filed as active; the % refers to the signal ratio; note: potency is the fitted concentration of half-maximal effect)
# Outline: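 AR-UAS-bla HEK293 cells, plated 4 h before dosing, were treated with compound for 16 h at 37C. beta-Lactamase reporter read after 2 h with LiveBLAzer B/G FRET substrate at room temperature.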
# [8] = target: Androgen receptor (Homo sapiens) (UniProt P10275); experiment: qHTS assay to identify small molecule agonists of the androgen receptor (AR) signaling pathway using the MDA cell line (AID 743040; note: nearly all actives have a fitted effect of over 20% in size; note: potency is the fitted concentration of half-maximal effect)
# Outline: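 MDA-kb2 breast carcinoma cells stably carrying an MMTV-driven luciferase reporter (AR- and GR-responsive) were seeded and held 5 h at 37C, 0% CO2, then exposed to compounds in DMSO for 16 h. Luminescence was read 30 min after ONE-Glo addition.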
# [9] = qHTS assay to identify small molecule antagonists of the androgen receptor (AR) signaling pathway using the MDA cell line - cell viability counter screen (AID 743041; note: nearly all actives have a fitted effect of over 45% in size)
# Outline: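 MDA-kb2 AR-luc human breast carcinoma cells (MMTV-luciferase, AR/GR responsive) were treated with compounds plus R1881 agonist for 16 h at 37 °C. Viability was read as CellTiter-Fluor fluorescence in the same wells as the reporter assay.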
# [10] = target: Androgen receptor (Homo sapiens) (UniProt P10275); experiment: qHTS assay to identify small molecule antagonists of the androgen receptor (AR) signaling pathway using the MDA cell line (AID 743042; note: nearly all actives have a fitted effect of over 55% in size; note: potency is the fitted concentration of half-maximal effect)
# Outline: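 MDA-kb2 cells (human breast carcinoma, stably carrying an MMTV-luciferase reporter responsive to AR and GR) were plated at 3,000 cells/well and preincubated 5 hr at 37C, then given compound plus R1881 agonist for 16 h. ONE-Glo luminescence was read.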
# Androgen receptor (Homo sapiens), sequence (P10275 whole entry, looked up): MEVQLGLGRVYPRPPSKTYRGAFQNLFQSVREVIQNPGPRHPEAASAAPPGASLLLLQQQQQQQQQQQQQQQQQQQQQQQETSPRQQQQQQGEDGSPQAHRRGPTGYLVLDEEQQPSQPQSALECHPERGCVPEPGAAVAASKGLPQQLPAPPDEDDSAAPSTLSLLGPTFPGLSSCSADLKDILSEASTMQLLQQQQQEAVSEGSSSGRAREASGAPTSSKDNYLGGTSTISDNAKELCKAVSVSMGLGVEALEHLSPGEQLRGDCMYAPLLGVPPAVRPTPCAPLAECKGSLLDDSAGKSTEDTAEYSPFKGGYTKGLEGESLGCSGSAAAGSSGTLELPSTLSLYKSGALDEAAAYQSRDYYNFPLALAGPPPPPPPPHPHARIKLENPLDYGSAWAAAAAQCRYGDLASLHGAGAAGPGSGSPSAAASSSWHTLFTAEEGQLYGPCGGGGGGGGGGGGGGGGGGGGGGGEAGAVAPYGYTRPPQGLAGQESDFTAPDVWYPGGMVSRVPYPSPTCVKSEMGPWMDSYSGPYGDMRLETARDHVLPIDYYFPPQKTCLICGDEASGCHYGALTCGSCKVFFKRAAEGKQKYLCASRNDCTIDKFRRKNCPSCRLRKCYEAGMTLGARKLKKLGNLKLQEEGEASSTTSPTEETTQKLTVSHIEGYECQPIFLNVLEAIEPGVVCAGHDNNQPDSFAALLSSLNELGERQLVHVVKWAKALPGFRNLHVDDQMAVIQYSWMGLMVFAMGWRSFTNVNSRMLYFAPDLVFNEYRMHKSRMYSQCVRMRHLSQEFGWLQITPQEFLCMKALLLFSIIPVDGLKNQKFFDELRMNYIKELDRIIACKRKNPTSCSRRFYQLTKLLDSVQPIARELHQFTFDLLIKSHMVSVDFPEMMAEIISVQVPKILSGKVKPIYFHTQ
SMILES,Potency [1],Potency [2],Potency [3],Potency [4],Potency [5],Potency [6],Potency [7],Potency [8],Potency [9],Potency [10]
CCC(C)[C@H]1O[C@]2(C=C[C@@H]1C)C[C@@H]1C[C@@H](C/C=C(\C)[C@@H](O[C@H]3C[C@H](OC)[C@@H](O[C@H]4C[C@H](OC)[C@H](NC(C)=O)[C@H](C)O4)[C@H](C)O3)[C@@H](C)/C=C/C=C3\CO[C@@H]4[C@H](O)C(C)=C[C@@H](C(=O)O1)[C@]34O)O2 (some centres undefined),7.56 µM (active) and 19 µM (active),841 nM (active) and 1.68 µM (active),1.33 µM (active) and 2.98 µM (active),1.68 µM (active) and 3.35 µM (active),inactive,–,–,–,–,–
C[Se]CCC(N)C(=O)O (centres undefined),inactive,inactive,inactive,inactive,inactive,–,–,–,–,–
CC(C)(C)C1(O)CCN2CC3c4ccccc4CCc4cccc(c43)C2C1 (centres undefined),inactive,9.44 µM (active),11.9 µM (active),11.9 µM (active),inactive,–,–,–,–,–
CCCCOC(=O)C(=O)Nc1cccc(-c2nn[nH]n2)c1,inactive,inactive,inactive,inactive,inactive,inactive,inactive,inactive,inactive,inactive
CC(CN(C)C)CN1c2ccccc2S(=O)(=O)c2ccccc21 (centres undefined),inactive,inactive,inactive,inactive,inactive,inactive,inactive,inactive,inactive,inactive
CCC(=O)c1ccc2c(c1)N(CCCN1CCN(CCO)CC1)c1ccccc1S2,inactive,2.66 µM (active),2.66 µM (active),4.22 µM (active),–,–,–,–,–,–
Nc1ccn(C[C@@H](CO)OCP(=O)(O)O)c(=O)n1,inactive,inactive,inactive,inactive,inactive,inactive,inactive,inactive,inactive,inactive
CN1CC(O)c2cc(N=NC(N)=O)c(O)cc21 (centres undefined),inactive,inactive,inactive,inactive,inactive,–,–,–,–,–
S=C1SCN(Cc2ccccc2)CN1Cc1ccccc1,inactive,10.6 µM (active),13.3 µM (active),13.3 µM (active),inactive,–,–,–,–,–
CC(CCc1ccc(O)cc1)NCC(O)c1ccc(O)cc1 (centres undefined),inactive,inactive,inactive,inactive,inactive,inactive,inactive,inactive,inactive,inactive
COC(=O)C1=C(C)NC(C)=C(C(=O)O[C@H]2CCN(Cc3ccccc3)C2)[C@H]1c1cccc([N+](=O)[O-])c1,inactive,10.6 µM (active),18.8 µM (active),13.3 µM (active),inactive,26.8 µM (active),inactive,inactive,–,–
CCOc1ccc(C[C@H]2NC(=O)CCSSC[C@@H](C(=O)N3CCC[C@H]3C(=O)N[C@@H](CCCN)C(=O)NCC(N)=O)NC(=O)[C@H](CC(N)=O)NC(=O)[C@H]([C@@H](C)O)NC(=O)[C@H]([C@@H](C)CC)NC2=O)cc1 ([Mpa][dY](Et)ITNCP[Orn]G-NH2; disulfide 1-6),inactive,inactive,inactive,inactive,inactive,inactive,inactive,inactive,inactive,inactive
N[C@@H](C(=O)N[C@@H]1C(=O)N2C(C(=O)O)=C(CSc3cn[nH]n3)CS[C@H]12)c1ccc(O)cc1,inactive,inactive,inactive,inactive,inactive,inactive,inactive,inactive,inactive,inactive
Cc1ncc(C[n+]2csc(CCOP(=O)(O)OP(=O)(O)O)c2C)c(N)n1,inactive,inactive,inactive,inactive,inactive,inactive,inactive,inactive,inactive,inactive
CC(=C\c1ccccc1)/C=C1/SC(=S)N(CC(=O)O)C1=O,inactive,inactive,inactive,inactive,–,–,–,–,–,–
CCN(CC)CCC(=O)N1c2ccccc2Sc2ccc(C(F)(F)F)cc21,inactive,5.96 µM (active),10.6 µM (active),8.41 µM (active),inactive,–,–,–,–,–
C[C@H]1[C@@H](OC(=O)CCC(=O)O)O[C@@H]2OC3(C)CC[C@H]4[C@H](C)CC[C@@H]1[C@@]24OO3,inactive,0.188 µM (active),0.188 µM (active),0.119 µM (active),inactive,–,–,–,–,–
CC#CCC(C)[C@H](O)/C=C/[C@@H]1[C@H]2c3cccc(CCCC(=O)O)c3O[C@H]2C[C@H]1O (some centres undefined),inactive,inactive,inactive,inactive,inactive,–,–,inactive,inactive,inactive
O=C[C@H](O)[C@@H](O)[C@H](O[C@H]1O[C@H](CO)[C@@H](O[C@H]2O[C@H](CO)[C@@H](O)[C@H](O)[C@H]2O)[C@H](O)[C@H]1O)[C@H](O)CO,inactive,inactive,inactive,inactive,inactive,inactive,7.56 µM (active),1.68 µM (active),inactive,inactive
C=C1CC[C@H](O)CC1=C/C=C1\CCC[C@]2(C)[C@@H]([C@H](C)CCCC(C)(C)O)CC[C@@H]12,10.7 µM (active),5.96 µM (active),6.68 µM (active),5.96 µM (active),inactive,–,inactive,inactive,inactive,26.6 µM (active)
CO[C@@H]1[C@@H](O[C@@H]2O[C@H](C)[C@@H](O[C@H]3C[C@@](C)(O)[C@@H](OC(=O)CC(C)C)[C@H](C)O3)[C@H](N(C)C)[C@H]2O)[C@@H](CC=O)C[C@@H](C)C(=O)/C=C/C2OC2C[C@@H](C)OC(=O)C[C@H]1OC(C)=O (some centres undefined),inactive,3.35 µM (active),5.31 µM (active),5.31 µM (active),inactive,–,–,inactive,–,–

# Reference: PubChem BioAssay (Tox21)
